In PubChem BioAssay AID875 (National Center for Advancing Translational Sciences (NCATS), 2007):
Hit rate of the full screen: of about 75,000 compounds, about 35 (0.05%) were called active. Calls come from the whole dose curve; as a rule, active = well fitted inhibition curve with a large enough effect; inconclusive = small, poorly fitted or top-dose-only effect; inactive = no such curve, though single readings can be large or run the other way. Shown is part of a subset that was picked to be rich in actives. A call without a number means that no potency is given here.

Target: Breast cancer type 1 susceptibility protein (Homo sapiens) (UniProt P38398)
Sequence (P38398 whole entry, looked up): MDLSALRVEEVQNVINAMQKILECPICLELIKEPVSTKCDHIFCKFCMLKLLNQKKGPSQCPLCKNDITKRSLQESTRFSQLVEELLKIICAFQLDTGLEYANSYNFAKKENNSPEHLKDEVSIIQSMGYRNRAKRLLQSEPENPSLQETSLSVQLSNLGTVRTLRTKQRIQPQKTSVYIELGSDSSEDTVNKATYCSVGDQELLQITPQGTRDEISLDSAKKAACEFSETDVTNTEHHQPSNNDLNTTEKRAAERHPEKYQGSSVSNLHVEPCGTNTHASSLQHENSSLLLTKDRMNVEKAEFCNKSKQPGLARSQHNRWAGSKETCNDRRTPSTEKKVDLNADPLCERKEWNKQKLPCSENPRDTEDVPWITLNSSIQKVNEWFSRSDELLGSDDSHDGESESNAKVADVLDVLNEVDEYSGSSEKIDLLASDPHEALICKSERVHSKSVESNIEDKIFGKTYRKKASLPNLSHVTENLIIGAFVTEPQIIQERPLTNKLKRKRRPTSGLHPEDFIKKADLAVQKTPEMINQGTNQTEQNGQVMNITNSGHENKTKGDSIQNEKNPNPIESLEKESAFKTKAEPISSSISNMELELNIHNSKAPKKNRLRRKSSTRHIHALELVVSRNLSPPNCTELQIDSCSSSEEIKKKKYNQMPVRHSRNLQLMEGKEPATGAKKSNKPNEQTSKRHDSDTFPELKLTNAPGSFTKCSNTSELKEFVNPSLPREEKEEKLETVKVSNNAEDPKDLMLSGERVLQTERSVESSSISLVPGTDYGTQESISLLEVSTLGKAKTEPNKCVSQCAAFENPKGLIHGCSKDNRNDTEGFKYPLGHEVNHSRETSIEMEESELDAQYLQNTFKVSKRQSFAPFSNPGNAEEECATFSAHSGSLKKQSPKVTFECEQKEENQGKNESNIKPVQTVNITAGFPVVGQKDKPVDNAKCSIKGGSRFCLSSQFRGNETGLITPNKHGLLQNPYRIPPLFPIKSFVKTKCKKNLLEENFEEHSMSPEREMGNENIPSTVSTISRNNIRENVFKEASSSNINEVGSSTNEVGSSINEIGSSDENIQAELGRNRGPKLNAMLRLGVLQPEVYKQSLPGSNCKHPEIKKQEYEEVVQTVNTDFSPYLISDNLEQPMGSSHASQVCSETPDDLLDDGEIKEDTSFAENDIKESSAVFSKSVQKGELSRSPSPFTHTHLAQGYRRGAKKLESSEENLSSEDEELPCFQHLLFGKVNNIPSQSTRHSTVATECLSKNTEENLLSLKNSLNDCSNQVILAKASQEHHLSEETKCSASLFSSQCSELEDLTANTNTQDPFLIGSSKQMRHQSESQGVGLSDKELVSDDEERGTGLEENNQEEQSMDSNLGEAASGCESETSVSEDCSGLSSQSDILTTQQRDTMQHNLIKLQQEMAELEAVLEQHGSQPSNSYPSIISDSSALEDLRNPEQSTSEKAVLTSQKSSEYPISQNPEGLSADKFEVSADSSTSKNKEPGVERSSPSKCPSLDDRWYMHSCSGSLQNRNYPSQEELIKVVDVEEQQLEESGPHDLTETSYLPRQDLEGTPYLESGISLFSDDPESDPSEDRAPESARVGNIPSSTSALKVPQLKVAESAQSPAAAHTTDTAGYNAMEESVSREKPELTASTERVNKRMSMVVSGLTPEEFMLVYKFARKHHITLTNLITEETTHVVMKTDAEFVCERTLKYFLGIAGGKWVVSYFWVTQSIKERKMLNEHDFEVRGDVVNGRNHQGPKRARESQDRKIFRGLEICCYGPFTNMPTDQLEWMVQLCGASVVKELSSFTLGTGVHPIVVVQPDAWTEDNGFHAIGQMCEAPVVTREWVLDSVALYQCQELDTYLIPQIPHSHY
Assay: qHTS Assay for Inhibitors of BRCT-Phosphoprotein Interaction (Green Fluorophore)
Conditions: BRCA1 BRCT-phosphopeptide binding, green fluorescence polarization; series mostly up to 76.9 µM
Method: NIH Molecular Libraries Screening Centers Network [MLSCN]
NIH Chemical Genomics Center [NCGC]
PI Name: Natarajan, Amarnath; University of Texas
A complex of BRCT (C-terminal portion of BRCA1, MW ~35 kDa, His-tagged) and fluorescently labeled pBACH1 phosphorylated 10 aa peptide fragment of BACH1, a helicase implicated in DNA repair, is incubated with library members. Inhibitors of BRCT-pBACH1 binding are detected by a decrease in the fluorescence polarization (FP) of the fluorophore. In order to minimize the effect of fluorescence artifacts and to increase the overall robustness of the screen, the compound library members were incubated in separate reactions with fluorescein labeled probe-protein complexes. Protein and labeled probes were supplied by Dr. Amarnath Natarajan, Department of Pharmacology and Toxicology, University of Texas Medical Branch Galveston, TX.
Assay Buffer: 16mM Na2HPO4, 4 mM NaH2PO4, 150 mM NaCl, 1 mM EDTA, 1 mM DTT, 0.02% NaN3, and 0.01% Tween 20 at pH 7.3.
100 nM labeled decapeptide/250 nM protein in columns 1, 2, 5 - 48. Titration of unlabeled decapeptide control (from 10 mM, then 1:2 dilution in duplicate) pin-transferred to column 2, rows 1 to 16. Column 1 is neutral.
Three uL of reagents were dispensed to 1536-well Greiner black solid-bottom plates. Compounds and controls (23 nL) were transferred
via Kalypsys PinTool. The plates were incubated for 12 min at room temperature, and then read on ViewLux (Perkin-Elmer) High throughput CCD imager using FITC for the fluorescein-labeled decapeptide probe polarization filter sets. During dispense, reagent bottles were kept submerged into 4 deg C water bath and all liquid lines were covered with aluminum foil to minimize probe and protein degradation. All screening operations were performed on a Kalypsys robotic system (Kalypsys, Inc., San Diego, CA) containing one RX-130 and two RX-90 anthropomorphic robotic arms. The timing and order of assay plates passing through the screening system were adjusted such that each compound library plate was assayed against the fluorescein- and rhodamine-labeled assay systems at immediately adjacent time points.
Potency is the fitted concentration of half-maximal effect.

**Q.** How did the activity change, negative = inhibition turn out when `Cc1ccc(C)c(N2CCN(S(=O)(=O)c3ccc4c(c3)oc(=O)n4C)CC2)c1` was run?
**A.** inactive

**Q.** With `Cc1ccc(S(=O)(=O)c2c(N)n(C)c3nc4ccccc4nc23)cc1` as the molecule, how does the activity change, negative = inhibition read?
**A.** inactive

**Q.** `O=C(CN1C(=O)CSc2ncccc21)N1CCOCC1` was tested. Which activity change, negative = inhibition did it give?
**A.** inactive

**Q.** `Cn1c(=O)n(C)c2cc(CNc3ccc(N4CCOCC4)c(C(=O)O)c3)ccc21` was tested. Which activity change, negative = inhibition did it give?
**A.** inactive

**Q.** For `COc1cc(-c2nc(S(=O)(=O)c3ccc(Cl)cc3)c(N(C)C)o2)cc(OC)c1OC`, which activity change, negative = inhibition is on record?
**A.** inactive

**Q.** `O=C(CSc1nnc(-c2cccnc2)n1Cc1ccco1)c1ccc(Cl)c(Cl)c1` was tested. Which activity change, negative = inhibition did it give?
**A.** inactive

**Q.** `Cn1c(N)c(C(=O)COC(=O)c2cc(C(F)(F)F)nc3c(C(F)(F)F)cccc23)c(=O)n(C)c1=O` was tested. Which activity change, negative = inhibition did it give?
**A.** inactive

**Q.** How did the activity change, negative = inhibition turn out when `CCC(=O)c1ccc(OCC(O)CN2CCN(c3cccc(C(F)(F)F)c3)CC2)cc1` (configuration not stated) was run?
**A.** inactive

**Q.** How did the activity change, negative = inhibition turn out when `CCCc1nc2ccccc2c(=O)n1/N=C/c1ccc(O)c(O)c1` was run?
**A.** inactive

**Q.** For `Nc1nnc(C2CCCC2)s1`, which activity change, negative = inhibition is on record?
**A.** inactive

**Q.** How did the activity change, negative = inhibition turn out when `CCNS(=O)(=O)c1ccc(NC(=O)Nc2cccc(OC)c2)cc1` was run?
**A.** inactive

**Q.** `N#CCC(=O)NC(=O)NCC1CC1` was tested. Which activity change, negative = inhibition did it give?
**A.** inactive

**Q.** For `c1ccc2c(CNn3cnnc3)cccc2c1`, which activity change, negative = inhibition is on record?
**A.** inactive

**Q.** `CCSc1nc2c(c(=O)[nH]1)C(c1cccnc1)C(C(=O)OC(C)C)=C(C)N2` (configuration not stated) was tested. Which activity change, negative = inhibition did it give?
**A.** inactive

**Q.** For `Cc1ccc(C(=O)Nc2ccccc2C(=O)NC2CCCCC2)cc1S(=O)(=O)N1CCOCC1`, which activity change, negative = inhibition is on record?
**A.** inactive

**Q.** For `CCc1c(O)nc(SCC(=O)N2CCCCC2)n(-c2ccccc2C)c1=O`, which activity change, negative = inhibition is on record?
**A.** inactive

**Q.** For `Cc1ccccc1OCC(=O)Nc1ccc(N2CCN(C(=O)C(C)C)CC2)c(Cl)c1`, which activity change, negative = inhibition is on record?
**A.** inactive

**Q.** For `CCCC(NC(=O)c1ccccc1)c1nc2ccccc2n1Cc1ccc(C(=O)OC)o1` (configuration not stated), which activity change, negative = inhibition is on record?
**A.** inactive

**Q.** Which activity change, negative = inhibition does the source give for `CCn1ncc(Br)c1C(=O)Nc1cc(C)ccc1F` here?
**A.** inactive

**Q.** With `COc1ccc(-n2c(SCC(=O)OC(C)C)nnc2-c2ccccn2)cc1` as the molecule, how does the activity change, negative = inhibition read?
**A.** inactive

**Q.** With `FC(F)(F)c1cc(-c2cccs2)nc(NCc2ccco2)n1` as the molecule, how does the activity change, negative = inhibition read?
**A.** inactive

**Q.** How did the activity change, negative = inhibition turn out when `CCCCOc1ccc(-c2nnc(-c3ccco3)o2)cc1` was run?
**A.** inactive

**Q.** With `c1csc(-c2cn3c(n2)SCC3)c1` as the molecule, how does the activity change, negative = inhibition read?
**A.** inactive

**Q.** Which activity change, negative = inhibition does the source give for `O=C(Nc1cccc2c1CCCC2)C1CCN(C(=O)NC2CCCCC2)CC1` here?
**A.** inactive

**Q.** For `CCCC(=O)N1c2ccc(-c3csc(N)n3)cc2CC1C` (configuration not stated), which activity change, negative = inhibition is on record?
**A.** inactive

**Q.** Which activity change, negative = inhibition does the source give for `O=C(NCCSc1ccccc1)c1ccco1` here?
**A.** inactive

**Q.** Which activity change, negative = inhibition does the source give for `O=C(Cn1nc(Cc2cccnc2)c2ccccc2c1=O)NCC1CCCO1` (configuration not stated) here?
**A.** inactive

**Q.** How did the activity change, negative = inhibition turn out when `Cc1c(S(=O)(=O)O)ccc(N=Nc2c(O)c(C(=O)O)cc3ccccc23)c1Cl` was run?
**A.** -3.5% [at 15.4 µM] (inactive)

**Q.** Which activity change, negative = inhibition does the source give for `O=C(CC1NCCNC1=O)Nc1ccc(Oc2ccccc2)cc1` (configuration not stated) here?
**A.** inactive

**Q.** Which activity change, negative = inhibition does the source give for `CCC1=C(OC(=O)N(CC)CC)N2C(=O)OC(=NCCc3c[nH]c4ccccc34)[C@]2(C)[C@H]2C1=CC[C@H]1C(=O)N(CC)C(=O)[C@H]12` here?
**A.** inactive

**Q.** With `CCCCCOC(=O)NCCOC(=O)Nc1ccc(C(=O)OCC)cc1` as the molecule, how does the activity change, negative = inhibition read?
**A.** inactive

**Q.** For `Cc1c(S(=O)(=O)O)oc2c1C(=O)C(=O)c1c-2ccc2c1CCCC2(C)C`, which Potency is on record?
**A.** 31.6 µM (active)

**Q.** How did the activity change, negative = inhibition turn out when `Cc1c2cnn(-c3ccccc3)c(=O)c2c(C)n1CCCC(=O)N1CCN(C)CC1` was run?
**A.** inactive

**Q.** `CCNc1nc(NCC)nc(N(C)n2cnnc2)n1` was tested. Which activity change, negative = inhibition did it give?
**A.** inactive

**Q.** `CCc1c(C)nc2cc(-c3cccs3)[nH]n2c1=O` was tested. Which activity change, negative = inhibition did it give?
**A.** inactive

**Q.** How did the activity change, negative = inhibition turn out when `O=C(c1c(Cl)nc2sccn12)N1CCCc2ccccc21` was run?
**A.** inactive

**Q.** For `Cn1nc(-c2ccc(N3CCOCC3)c(NC(=O)c3ccccc3)c2)c2ccccc2c1=O`, which activity change, negative = inhibition is on record?
**A.** inactive

**Q.** How did the activity change, negative = inhibition turn out when `COC(=O)[C@@H]1C[C@@]2(O)[C@H](O)[C@H](O)[C@H](O)C[C@H]2N1Cc1ccc(C)s1` was run?
**A.** inactive

**Q.** With `Cc1nnc(NC2=NCCCCC2)o1` as the molecule, how does the activity change, negative = inhibition read?
**A.** inactive

**Q.** Which activity change, negative = inhibition does the source give for `CC1(C)OC2CC(=O)OC[C@@]23C1CC(=O)[C@]1(C)C3CC[C@@]2(C)C(c3ccoc3)OC(=O)C3O[C@@]321` (some centres not stated) here?
**A.** inactive

**Q.** `CCCCCn1c(SCCC(C)C)nc2c1c(=O)[nH]c(=O)n2C` was tested. Which activity change, negative = inhibition did it give?
**A.** inactive

**Q.** Which activity change, negative = inhibition does the source give for `COCc1nc2ccccc2n1Cc1ccccc1Br` here?
**A.** inactive

**Q.** With `CC(=O)NC1CC2CCCC(C1)N2CC(=O)Nc1ccccc1` (configuration not stated) as the molecule, how does the activity change, negative = inhibition read?
**A.** inactive

**Q.** How did the activity change, negative = inhibition turn out when `Cc1ccc(OS(=O)Nc2cccc3nccnc23)cc1` (configuration not stated) was run?
**A.** inactive

**Q.** With `O=C(COc1ccc(S(=O)(=O)NCCc2ccccc2)cc1)N1CCCC1` as the molecule, how does the activity change, negative = inhibition read?
**A.** inactive

**Q.** Which activity change, negative = inhibition does the source give for `CCCOc1ccc(C2C(C(=O)c3ccc(C)o3)=C(O)C(=O)N2CCCn2ccnc2)cc1` (configuration not stated) here?
**A.** inactive

**Q.** How did the activity change, negative = inhibition turn out when `CSCCC1NC2(C(=O)Nc3ccc(Cl)cc32)[C@@H]2C(=O)N(C3CCCC3)C(=O)[C@H]12` (some centres not stated) was run?
**A.** inactive

**Q.** `COCCN(C(=O)CCC(=O)Nc1ccccn1)C(C(=O)NCCC(C)C)c1ccc(OC)cc1` (configuration not stated) was tested. Which activity change, negative = inhibition did it give?
**A.** inactive

**Q.** For `Cc1ccc(NC(=O)CN2CCC3(O)CCCCC3C2c2ccc3c(c2)OCO3)c(C)c1` (configuration not stated), which activity change, negative = inhibition is on record?
**A.** inactive

**Q.** With `COc1ccc(-c2nnco2)cc1OC` as the molecule, how does the activity change, negative = inhibition read?
**A.** inactive

**Q.** With `CC(=O)c1nc(N2C(=O)C3CC=C(C)CC3C2=O)sc1C` (configuration not stated) as the molecule, how does the activity change, negative = inhibition read?
**A.** inactive

**Q.** How did the activity change, negative = inhibition turn out when `CCOC(=O)CN1C(=O)C(O)(CC(=O)c2ccccn2)c2ccccc21` (configuration not stated) was run?
**A.** inactive

**Q.** How did the activity change, negative = inhibition turn out when `C[C@H](CCC(=O)O)[C@H]1CC[C@@H]2[C@H]3CC[C@H]4C[C@H](O)CC[C@@]4(C)[C@@H]3CC[C@@]21C` was run?
**A.** -0.353% [at 15.4 µM] (inactive)

**Q.** For `CCn1c(CNC(=O)c2ccc(OC)c(OC)c2)nnc1SCC(=O)Nc1ccccc1`, which activity change, negative = inhibition is on record?
**A.** inactive

**Q.** With `CCC1=C(OC(=O)N(CC)CC)N2C(=O)OC(=NCC3CC3)[C@]2(C)[C@H]2C1=CC[C@H]1C(=O)N(CC(=O)OC)C(=O)[C@H]12` as the molecule, how does the activity change, negative = inhibition read?
**A.** inactive

**Q.** Which activity change, negative = inhibition does the source give for `C=CCSc1nc2c(c(=O)[nH]1)C(C(C)C)C(C#N)=C(N)O2` (configuration not stated) here?
**A.** inactive

**Q.** With `Cn1cnc2c1c(=O)n(Cc1c(Cl)cccc1Cl)c(=O)n2C` as the molecule, how does the activity change, negative = inhibition read?
**A.** inactive

**Q.** With `CC(C)C[C@H](NC(=O)NCCc1ccc(Cl)cc1)C(=O)O` as the molecule, how does the activity change, negative = inhibition read?
**A.** inactive

**Q.** With `COC1C[C@@H](O[C@@H]2C(C)C(=O)OC(C)C(C)C(O)C(C)C(=O)[C@@]3(CO3)CC(C)C(OC3OC(C)CC(N(C)C)C3O)C2C)OC(C)[C@@H]1O` (some centres not stated) as the molecule, how does the activity change, negative = inhibition read?
**A.** -1.55% [at 3.08 µM] (inactive)

**Q.** `CCS(=O)(=O)N(C)[C@@H]1c2cc(C#N)ccc2OC(C)(C)[C@H]1O` was tested. Which activity change, negative = inhibition did it give?
**A.** inactive

**Q.** With `Cc1ccc(C(c2nnnn2CS(=O)(=O)c2ccc(C)cc2)N2CCC(C(N)=O)CC2)cc1` (configuration not stated) as the molecule, how does the activity change, negative = inhibition read?
**A.** inactive

**Q.** `CCNC(=O)CN(c1ccc(C)cc1)S(=O)(=O)c1ccc(SC)cc1` was tested. Which activity change, negative = inhibition did it give?
**A.** inactive
